According to PubChem BioAssay (Tox21):
Inconclusive results are not listed. Activity calls are given as the source filed them. The call rests on the fitted dose curve; in most records, active means well fitted curve in the direction sought with a large enough effect in the repeat runs; inconclusive means weak or mixed curves; inactive means no such curve, though single readings can be large; an effect the other way counts as inactive or inconclusive.

Experiments:
[1] = qHTS RealTime-Glo MT Cell Viability Assay in HepG2 cells - 24 hour (AID 1224867); conditions: RealTime-Glo luminescence; series mostly up to 76.8 µM; further: nearly all actives have a fitted effect of over 50% in size
Summary of the method: (§1)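 Real-time, nonlytic viability: 600 HepG2 cells/well mixed with NanoLuc enzyme plus prosubstrate; 5 h settle, compound (DMSO) added by pintool; luminescence monitored over 40 h at 37 C.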

[2] = qHTS RealTime-Glo MT Cell Viability Assay in HEK293 cells - 32 hour (AID 1224868); conditions: RealTime-Glo luminescence; series mostly up to 76.8 µM; further: top concentration of the series differs between compounds; nearly all actives have a fitted effect of over 50% in size
Summary of the method: (§2)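 Cells + reagent dispensed (600 cells/well, HEK293) → 5 h at 37 C/5% CO2 → 23 nL compound in DMSO pinned → 40 h at 37 C → luminescence read at 0, 8, 16, 24, 32, 40 h.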

[3] = A CellTox Green Cytotoxicity Assay to monitor cytotoxicity in HEK293 cells - 0 hour (AID 1224869); conditions: CellTox Green fluorescence; series mostly up to 76.8 µM; further: nearly all actives have a fitted effect of over 50% in size
Summary of the method: (§3)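 Fluorescence intensity, read at 0, 8, 16, 24, 32 and 40 h of compound treatment, reflected dye binding to DNA of dead HEK293 cells; compounds (23 nL, DMSO) were added 5 h after plating cells with reagent.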

[4] = qHTS RealTime-Glo MT Cell Viability Assay in HepG2 cells - 40 hour (AID 1224870); conditions: RealTime-Glo luminescence; series mostly up to 76.8 µM; further: nearly all actives have a fitted effect of over 50% in size
Summary of the method: (§4)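 HepG2 cells mixed with RealTime-Glo MT reagents (NanoLuc plus cell-permeant prosubstrate) were seeded at 600 cells/well, incubated 5 h at 37 C/5% CO2, then pinned with compounds in DMSO; nonlytic luminescence tracked viability during 40 h treatment.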

[5] = A CellTox Green Cytotoxicity Assay to monitor cytotoxicity in HEK293 cells - 40 hour (AID 1224871); conditions: CellTox Green fluorescence; series mostly up to 76.8 µM; further: nearly all actives have a fitted effect of over 45% in size
Summary of the method: as §3

[6] = qHTS RealTime-Glo MT Cell Viability Assay in HEK293 cells - 16 hour (AID 1224872); conditions: RealTime-Glo luminescence; series mostly up to 76.8 µM
Summary of the method: as §2

[7] = qHTS RealTime-Glo MT Cell Viability Assay in HepG2 cells - 8 hour (AID 1224873); conditions: RealTime-Glo luminescence; series mostly up to 76.8 µM; further: nearly all actives have a fitted effect of over 55% in size
Summary of the method: as §4

[8] = qHTS RealTime-Glo MT Cell Viability Assay in HEK293 cells - 40 hour (AID 1224874); conditions: RealTime-Glo luminescence, hits give low values; further: nearly all actives have a fitted effect of over 50% in size
Summary of the method: (§5)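 Viable HEK293 cells reduce a cell-permeant prosubstrate; the product diffuses out and is consumed by NanoLuc in the medium to give light. Compounds went in after a 5 h incubation and plates were read over the treatment course.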

[9] = A CellTox Green Cytotoxicity Assay to monitor cytotoxicity in HepG2 cells - 16 hour (AID 1224876); conditions: CellTox Green fluorescence; series mostly up to 76.8 µM; further: nearly all actives have a fitted effect of over 45% in size
Summary of the method: (§6)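 Using 1536-well format, dye-containing HepG2 suspension was seeded, allowed 5 h at 37 C/5% CO2, dosed by pintool with compounds, positive and negative controls, and imaged for fluorescence across 40 h.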

[10] = qHTS RealTime-Glo MT Cell Viability Assay in HepG2 cells - 32 hour (AID 1224877); conditions: RealTime-Glo luminescence; series mostly up to 76.8 µM; further: nearly all actives have a fitted effect of over 55% in size
Summary of the method: as §1

[11] = A CellTox Green Cytotoxicity Assay to monitor cytotoxicity in HepG2 cells - 24 hour (AID 1224878); conditions: CellTox Green fluorescence; series mostly up to 76.8 µM; further: nearly all actives have a fitted effect of over 45% in size
Summary of the method: as §6

[12] = A CellTox Green Cytotoxicity Assay to monitor cytotoxicity in HepG2 cells - 40 hour (AID 1224879); conditions: CellTox Green fluorescence; series mostly up to 76.8 µM; further: nearly all actives have a fitted effect of over 40% in size
Summary of the method: as §6

[13] = qHTS RealTime-Glo MT Cell Viability Assay in HEK293 cells - 0 hour (AID 1224880); conditions: RealTime-Glo luminescence; series mostly up to 76.8 µM; further: top concentration of the series differs between compounds; nearly all actives have a fitted effect of over 45% in size
Summary of the method: as §5

[14] = A CellTox Green Cytotoxicity Assay to monitor cytotoxicity in HEK293 cells - 32 hour (AID 1224881); conditions: CellTox Green fluorescence; series mostly up to 76.8 µM; further: nearly all actives have a fitted effect of over 40% in size
Summary of the method: as §3

[15] = A CellTox Green Cytotoxicity Assay to monitor cytotoxicity in HepG2 cells - 0 hour (AID 1224882); conditions: CellTox Green fluorescence; series mostly up to 76.8 µM; further: nearly all actives have a fitted effect of over 35% in size
Summary of the method: as §6

[16] = A CellTox Green Cytotoxicity Assay to monitor cytotoxicity in HepG2 cells - 32 hour (AID 1224883); conditions: CellTox Green fluorescence; series mostly up to 76.8 µM; further: nearly all actives have a fitted effect of over 50% in size
Summary of the method: as §6

[17] = qHTS RealTime-Glo MT Cell Viability Assay in HepG2 cells - 16 hour (AID 1224885); conditions: RealTime-Glo luminescence; series mostly up to 76.8 µM; further: nearly all actives have a fitted effect of over 50% in size
Summary of the method: as §1

[18] = qHTS RealTime-Glo MT Cell Viability Assay in HEK293 cells - 24 hour (AID 1224886); conditions: RealTime-Glo luminescence; series mostly up to 76.8 µM
Summary of the method: as §2

[19] = A CellTox Green Cytotoxicity Assay to monitor cytotoxicity in HEK293 cells - 8 hour (AID 1224884); conditions: CellTox Green fluorescence; series mostly up to 76.8 µM; further: nearly all actives have a fitted effect of over 35% in size
Summary of the method: as §3

[20] = A CellTox Green Cytotoxicity Assay to monitor cytotoxicity in HEK293 cells - 24 hour (AID 1224875); conditions: CellTox Green fluorescence; series mostly up to 76.8 µM; further: nearly all actives have a fitted effect of over 45% in size
Summary of the method: as §3
On the % scale 0 is the no-effect control and ±100 the full control effect.

Cc1nc2ccc(Cl)cc2[nH]1
inactive: outcome [1] | outcome [2] | outcome [3] | outcome [4] | Potency [5] | outcome [6] | outcome [7] | max response [8] 7.55% | Potency [9] | outcome [10] | Potency [11] | Potency [12] | Potency [13] | Potency [14] | Potency [15] | Potency [16] | outcome [17] | outcome [18]

OCCC(F)(F)C(F)(F)C(F)(F)C(F)(F)C(F)(F)C(F)(F)F
inactive: outcome [1] | outcome [2] | outcome [3] | outcome [4] | Potency [5] | outcome [6] | outcome [7] | max response [8] -4.06% | Potency [9] | outcome [10] | Potency [11] | Potency [12] | Potency [13] | Potency [14] | Potency [15] | Potency [19] | outcome [17]

CCc1ncc(C)[nH]1
inactive: outcome [1] | outcome [2] | outcome [3] | outcome [4] | Potency [5] | outcome [6] | outcome [7] | max response [8] 1.1% | Potency [9] | outcome [10] | Potency [11] | Potency [12] | Potency [13] | Potency [14] | Potency [15] | Potency [19] | outcome [18]

CCCCN1C(=O)c2ccccc2C1=O
inactive: outcome [1] | outcome [2] | outcome [3] | outcome [4] | Potency [5] | outcome [6] | outcome [7] | max response [8] -3.23% | Potency [20] | outcome [10] | Potency [13] | Potency [14] | Potency [15] | Potency [19] | outcome [17] | outcome [18]

CCCCCCCOC(C)=O
inactive: outcome [1] | outcome [2] | outcome [3] | outcome [4] | Potency [5] | outcome [6] | outcome [7] | max response [8] -2.34% | Potency [9] | outcome [10] | Potency [11] | Potency [12] | Potency [14] | Potency [15] | Potency [16] | outcome [17] | outcome [18]

BrCCOc1ccccc1
inactive: outcome [1] | outcome [2] | outcome [3] | outcome [4] | Potency [5] | outcome [6] | outcome [7] | max response [8] -4.49% | Potency [9] | outcome [10] | Potency [11] | Potency [12] | Potency [13] | Potency [19] | outcome [17]

CC(C)(Sc1cc(C(C)(C)C)c(O)c(C(C)(C)C)c1)Sc1cc(C(C)(C)C)c(O)c(C(C)(C)C)c1
inactive: outcome [1] | outcome [2] | outcome [3] | outcome [4] | Potency [5] | outcome [6] | outcome [7] | max response [8] 3.52% | Potency [9] | outcome [10] | Potency [11] | Potency [12] | Potency [13] | Potency [15] | Potency [16] | Potency [19] | outcome [17] | outcome [18]

N#Cc1cc(NC(=O)C(=O)O)c(Cl)c(NC(=O)C(=O)O)c1
inactive: outcome [1] | outcome [2] | outcome [3] | outcome [4] | Potency [5] | outcome [6] | outcome [7] | max response [8] -0.333% | Potency [20] | outcome [10] | Potency [11] | Potency [12] | Potency [14] | Potency [15] | Potency [16] | Potency [19] | outcome [17] | outcome [18]

Cc1ccccc1C#N
inactive: outcome [1] | outcome [2] | outcome [3] | outcome [4] | Potency [5] | outcome [6] | outcome [7] | max response [8] 7.55% | Potency [20] | outcome [10] | Potency [11] | Potency [12] | Potency [13] | Potency [16] | Potency [19] | outcome [17] | outcome [18]

COCc1nnc(-c2ccc[n+]([O-])c2)n1-c1c(Cl)c(Cl)cc2[nH]c(=O)c(=O)[nH]c12
inactive: outcome [1] | outcome [2] | outcome [3] | outcome [4] | Potency [5] | outcome [6] | outcome [7] | max response [8] -6.51% | Potency [9] | outcome [10] | Potency [11] | Potency [12] | Potency [13] | Potency [14] | Potency [15] | Potency [16] | Potency [19] | outcome [17] | outcome [18]

C=CC(=O)CC
inactive: outcome [1] | outcome [2] | outcome [3] | outcome [4] | Potency [5] | outcome [6] | outcome [7] | max response [8] 0.33% | Potency [20] | Potency [11] | Potency [12] | Potency [13] | Potency [14] | Potency [15] | Potency [19] | outcome [17] | outcome [18]

CC/C=C/CCCCCCCCCCOC(C)=O
inactive: outcome [1] | outcome [2] | outcome [3] | outcome [4] | Potency [5] | outcome [6] | outcome [7] | Potency [20] | outcome [10] | Potency [11] | Potency [12] | Potency [13] | Potency [14] | Potency [15] | Potency [16] | Potency [19] | outcome [17] | outcome [18]

CC(C)(C)C(=O)NCCCC(=O)O
inactive: outcome [1] | outcome [2] | outcome [3] | outcome [4] | Potency [5] | outcome [6] | outcome [7] | max response [8] 5.71% | Potency [9] | Potency [11] | Potency [12] | Potency [13] | Potency [14] | Potency [15] | Potency [16] | Potency [19] | outcome [18]

Cc1ccc(N)nc1
inactive: outcome [1] | outcome [2] | outcome [3] | outcome [4] | Potency [5] | outcome [6] | max response [8] 0.353% | Potency [20] | Potency [9] | outcome [10] | Potency [11] | Potency [12] | Potency [13] | Potency [14] | Potency [15] | Potency [16] | Potency [19] | outcome [17]

CCCCCCCCCCCBr
inactive: outcome [1] | outcome [2] | outcome [3] | outcome [4] | Potency [5] | outcome [6] | outcome [7] | max response [8] -3.54% | Potency [9] | Potency [11] | Potency [12] | Potency [13] | Potency [14] | Potency [15] | Potency [16] | Potency [19] | outcome [18]
